Data reported in PubChem BioAssay (NCATS).
Results filed as inconclusive are left out. Activity calls are given as the source filed them. The call rests on the fitted dose curve; in most records, active means well fitted curve in the direction sought with a large enough effect; inconclusive means small, poorly fitted or top-dose-only effect, or another doubt; inactive means no such curve, though single readings can be large; an effect the other way counts as inactive or inconclusive.

Experiments:
[1] = qHTS to identify inhibitors of the type 1 interferon - major histocompatibility complex class I in skeletal muscle: primary screen against the NCATS Pharmaceutical Collection (AID 1347407); conditions: human skeletal muscle cells, IFN-b-induced MHC-I HiBiT luminescence, 24 h; series mostly up to 45.9 µM;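 further: luminescence of HiBiT knocked into endogenous HLA-B as interferon-induced MHC class I level; on the % scale 0 is the no-effect control and ±100 the full control effect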
In short: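 Cells were seeded with 4 ng/ml IFN-beta, incubated 1 h, then dosed with compounds over eight 1:5 steps up to 46 uM final. After 24 h at 37 C, HiBiT lytic reagent was added and luminescence read after 10 min lysis in the dark.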

[2] = target: Protein phosphatase 1D (Homo sapiens) (UniProt O15297); assay: RapidFire Mass Spectrometry qHTS Assay for Modulators of WT P53-Induced Phosphatase 1 (WIP1) (AID 1347424); conditions: WIP1 dephosphorylation of phosphopeptide, RapidFire MS; series mostly up to 63 µM;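 further: amount of dephosphorylated VEPPL-S-QETFS peptide product formed by WIP1; plate controls were DMSO wells for no effect and GSK830371 inhibitor control at 10 µM for full effect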
In short: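 RapidFire mass spectrometry measured dephosphorylated peptide after 5 min room-temperature reaction of 2 uM VEPPL-pS-QETFS with 10 nM WIP1 (50 mM Tris-HCl pH 7.5, 30 mM MgCl2, 0.1 mM EGTA, BSA), following 1 hr compound preincubation; 1 uM isotope-labelled product standard.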

[3] = target: Protein phosphatase 1D (Homo sapiens) (UniProt O15297); assay: Rhodamine-PBP qHTS Assay for Modulators of WT P53-Induced Phosphatase 1 (WIP1) (AID 1347425); conditions: recombinant WIP1, Rhodamine-PBP phosphate fluorescence, real-time; series mostly up to 57.5 µM; further: % of control where 0% means no effect
In short: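 WIP1 (5 nM final) was preincubated with compound for 1 hour at room temperature. It then dephosphorylated 10 uM VEPPL-pS-QETFS peptide in Tris-HCl pH 7.5 with 30 mM MgCl2. Released Pi was detected by 10 uM Rh-PBP fluorescence (ex 525/em 598 nm) read at 1-min intervals for 11 min, as delta f1 - f0.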

[4] = Primary qHTS for inhibitors of La Crosse Virus (LACV) - induced cell death in SH-SY5Y cells (AID 1508616); conditions: SH-SY5Y LACV cytopathicity rescue, ATP luminescence, 6 d; series mostly up to 4.29 µM;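 further: top concentration of the series differs between compounds; 0% = infected DMSO wells and 100% = uninfected DMSO wells; higher means more rescue of cells from virus-induced death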
In short: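 Rescue of virus-induced death was read as ATPLite luminescence after 6 days at 37C, scaled between DMSO wells with LACV and without virus. Cells were SH-SY5Y, 6000/well, infected at 0.01 MOI after compound addition.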

[5] = target: Calcium and integrin-binding protein 1 (Homo sapiens) (UniProt Q99828); assay: Primary qHTS for Identification of Calcium Integrin Binding Protein 1 (CIB1) Competitor (AID 1508620); conditions: CIB1-GST / FITC-alphaIIb peptide fluorescence polarization; series mostly up to 114 µM;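 further: GST tagged CIB1 binding a fluorescein labelled alphaIIb integrin peptide tracer; top concentration of the series differs between compounds; on the % scale 0 is the no-effect control and ±100 the full control effect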
In short: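 CIB1-GST (1 uM final) and compound incubated 15 min at room temperature before adding FITC-alphaIIb peptide tracer (100 nM final). Competition for binding read by fluorescence polarization (ex 480, em 540) after another 15 min at room temperature.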

Protein phosphatase 1D (Homo sapiens), sequence (O15297 whole entry, looked up): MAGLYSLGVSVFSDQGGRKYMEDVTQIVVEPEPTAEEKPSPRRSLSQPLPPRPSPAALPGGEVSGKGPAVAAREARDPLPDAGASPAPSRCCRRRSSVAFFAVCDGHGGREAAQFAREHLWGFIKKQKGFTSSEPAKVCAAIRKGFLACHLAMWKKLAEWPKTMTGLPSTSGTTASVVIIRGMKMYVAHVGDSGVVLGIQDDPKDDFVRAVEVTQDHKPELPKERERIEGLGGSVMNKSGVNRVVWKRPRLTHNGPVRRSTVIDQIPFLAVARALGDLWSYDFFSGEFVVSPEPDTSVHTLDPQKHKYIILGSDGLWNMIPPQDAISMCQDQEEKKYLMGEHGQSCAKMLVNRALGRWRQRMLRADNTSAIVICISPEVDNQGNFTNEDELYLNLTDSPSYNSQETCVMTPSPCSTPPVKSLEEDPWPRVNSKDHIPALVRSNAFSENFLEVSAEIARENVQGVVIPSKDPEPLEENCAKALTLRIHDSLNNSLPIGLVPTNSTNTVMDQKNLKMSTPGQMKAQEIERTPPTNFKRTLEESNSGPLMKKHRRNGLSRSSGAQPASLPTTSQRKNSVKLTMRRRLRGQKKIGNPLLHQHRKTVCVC
Calcium and integrin-binding protein 1 (Homo sapiens), sequence (Q99828 whole entry, looked up): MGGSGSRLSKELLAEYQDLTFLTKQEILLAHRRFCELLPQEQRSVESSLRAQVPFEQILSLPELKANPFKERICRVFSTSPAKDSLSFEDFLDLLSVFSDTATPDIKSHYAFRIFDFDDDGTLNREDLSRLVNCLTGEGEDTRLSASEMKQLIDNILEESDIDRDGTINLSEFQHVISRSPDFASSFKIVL

COc1cc(O)cc(O)c1
inactive: outcome [1] | outcome [2] | outcome [3] | outcome [4] | outcome [5]

N[C@@H](Cc1ccc(O)cc1)C(=O)O
inactive: activity change, negative = inhibition [1] -1.9% [at 9.18 µM] | activity change, negative = inhibition [2] 3.61% [at 12.6 µM] | activity change, negative = inhibition [3] 8.22% [at 11.5 µM] | activity change [4] 20.5% [at 0.858 µM] | outcome [5]

COC(=O)c1ccccc1C(=O)c1ccc(OCCN2CCCCC2)cc1
inactive: outcome [1] | outcome [2] | outcome [3] | outcome [4] | outcome [5]

NC(=O)CCCCC1CCSS1 (stereo not given)
inactive: outcome [1] | outcome [2] | outcome [3] | outcome [4] | outcome [5]

CC[N+](C)(CC)CCOC(=O)C1c2ccccc2Oc2ccccc21
inactive: outcome [1] | outcome [2] | outcome [3] | outcome [4] | outcome [5]

O=C(O)CCCc1ccccc1
inactive: outcome [1] | outcome [2] | outcome [3] | outcome [4] | outcome [5]

Cc1[nH]c(C)c(Cl)c(=O)c1Cl
inactive: outcome [1] | outcome [2] | outcome [3] | outcome [4] | outcome [5]

COc1cc(C(=O)NCCCCCC(=O)O)cc(OC)c1OC
inactive: outcome [1] | outcome [2] | outcome [3] | outcome [4] | outcome [5]

CCCOC(=O)c1ccc(N)cc1
inactive: outcome [1] | outcome [2] | outcome [3] | outcome [4] | outcome [5]

O=C(Cn1ccnc1[N+](=O)[O-])NCCO
inactive: outcome [1] | outcome [2] | outcome [3] | outcome [4] | outcome [5]

O=C(O)c1ccc(OCCCOc2ccc(C(=O)O)cc2)cc1
inactive: outcome [1] | outcome [2] | outcome [3] | outcome [4] | outcome [5]

CN[C@@H]1[C@@H](O)[C@@H](O[C@@H]2[C@H](O)[C@H](O[C@H]3OC(CN)=CC[C@H]3N)[C@@H](N)C[C@H]2N)OCC1(C)O (stereo not given in full)
inactive: outcome [1] | outcome [2] | outcome [3] | outcome [4] | outcome [5]

CCOC(=O)[C@H](CCc1ccccc1)N[C@@H](C)C(=O)N1Cc2cc(OC)c(OC)cc2C[C@H]1C(=O)O
inactive: outcome [1] | outcome [2] | outcome [3] | outcome [4] | outcome [5]

C=CCSCC1Nc2cc(Cl)c(S(N)(=O)=O)cc2S(=O)(=O)N1 (stereo not given)
inactive: outcome [1] | outcome [2] | outcome [3] | outcome [4] | outcome [5]

O=C(Cn1ccnc1[N+](=O)[O-])NCc1ccccc1
inactive: outcome [1] | outcome [2] | outcome [3] | outcome [4] | outcome [5]

O=C1c2ccccc2S(=O)(=O)N1CCCCN1CCN(c2ncccn2)CC1
inactive: outcome [1] | outcome [2] | outcome [3] | outcome [4] | outcome [5]

O=C(NCC(O)CO)c1c(I)c(C(=O)NCC(O)CO)c(I)c(N(CCO)C(=O)CO)c1I (stereo not given)
inactive: outcome [1] | outcome [2] | outcome [3] | outcome [4] | outcome [5]

CCOC(=O)c1cccnc1
inactive: outcome [1] | outcome [2] | outcome [3] | outcome [4] | outcome [5]

CCS(=O)(=O)CCn1c([N+](=O)[O-])cnc1C
inactive: outcome [1] | outcome [2] | outcome [3] | outcome [4] | outcome [5]

CC(C)C[C@@H](N)C(=O)O
inactive: outcome [1] | outcome [2] | outcome [3] | outcome [4] | outcome [5]

CN1C(=O)CC(c2ccccc2)C1=O (stereo not given)
inactive: outcome [1] | outcome [2] | outcome [3] | outcome [4] | outcome [5]

CCCNC(C)(C)COC(=O)c1ccccc1
inactive: outcome [1] | outcome [2] | outcome [3] | outcome [4] | outcome [5]

O=C(O)COC(=O)Cc1ccccc1Nc1c(Cl)cccc1Cl
inactive: outcome [1] | outcome [2] | outcome [3] | outcome [4] | outcome [5]

CN1CC(=O)NC1=N
inactive: outcome [1] | outcome [2] | outcome [3] | outcome [4] | outcome [5]

Cc1ncc(CO)c(CN)c1O
inactive: outcome [1] | outcome [2] | outcome [3] | outcome [4] | outcome [5]

Cc1c(Cn2ccnc2)c2ccccc2n1CCC(=O)O
inactive: outcome [1] | outcome [2] | outcome [3] | outcome [4] | outcome [5]

CO[C@@]1(NC(=O)C(C(=O)O)c2ccc(O)cc2)C(=O)N2C(C(=O)O)=C(CSc3nnnn3C)CO[C@@H]21 (stereo not given in full)
inactive: outcome [1] | outcome [2] | outcome [3] | outcome [4] | outcome [5]

CCCCCCCC(=O)OCC(O)CO (stereo not given)
inactive: outcome [1] | outcome [2] | outcome [3] | outcome [4] | outcome [5]

CCCCCCCCCCCCCCCCCCO
inactive: outcome [1] | outcome [2] | outcome [3] | outcome [4] | outcome [5]

CC1CCc2cc(F)cc3c(=O)c(C(=O)O)cn1c23 (stereo not given)
inactive: outcome [1] | outcome [2] | outcome [3] | outcome [4] | outcome [5]

NC(N)=NS(=O)(=O)c1ccc(N)cc1
inactive: outcome [1] | outcome [2] | outcome [3] | outcome [4] | outcome [5]

COc1ccc2cc(CCC(C)=O)ccc2c1
inactive: outcome [1] | outcome [2] | outcome [3] | outcome [4] | outcome [5]

CCCCCC(C)N (stereo not given)
inactive: outcome [1] | outcome [2] | outcome [3] | outcome [4] | outcome [5]

C[N+]1(C)CCCC(OC(=O)C(O)(c2ccccc2)c2ccccc2)C1 (stereo not given)
inactive: outcome [1] | outcome [2] | outcome [3] | outcome [4] | outcome [5]

CC(=O)OCC(COC(C)=O)OC(C)=O
inactive: outcome [1] | outcome [2] | outcome [3] | outcome [4] | outcome [5]

CCc1nnc(NS(=O)(=O)c2ccc(N)cc2)s1
inactive: outcome [1] | outcome [2] | outcome [3] | outcome [4] | outcome [5]

CC(=O)N1C[C@H](O)C[C@H]1C(=O)O
inactive: outcome [1] | outcome [2] | outcome [3] | outcome [4] | outcome [5]
